PubChem BioAssay AID1671194 (National Center for Advancing Translational Sciences (NCATS), 2021)
Hit rate of the full screen: of about 140,000 compounds, about 240 (0.17%) were called active. Not shown: some 9% with an inconclusive outcome. Many of the other results were omitted from the sample, so actives are more common in it than they were. A number with no mark means an inactive call. Calls come from the whole dose curve; as a rule, active = well fitted inhibition curve with a large enough effect; inconclusive = small, poorly fitted or top-dose-only effect; inactive = no such curve, though single readings can be large or run the other way.

assay: Primary qHTS assay for inhibitors of alpha-synuclein gene (SNCA) expression; details: HEK-293 SNCA-luciferase knock-in, luminescence, 24 h; series mostly up to 57.2 µM; activity change, negative = inhibition: at the top concentration; note: nearly all actives have a fitted effect of over 45% in size
From the text: Assay Submitter (PI): Daniel R. Scoles Ph.D.
Department of Neurology, University of Utah, Salt Lake City, Utah
Accumulation of alpha-synuclein is a main underlying pathological feature of Parkinson's disease (PD) and alpha-synucleinopathies, for which lowering expression of the alpha-synuclein gene (SNCA) is a potential therapeutic avenue. Using a cell-based luciferase reporter of SNCA expression we performed a quantitative high throughput screen (qHTS) of 155,885 compounds in dose response. The screening assay was generated using genome editing to insert the luciferase gene downstream and in frame of the SNCA gene in HEK-293 cells (1). A viability counterscreen using GF-AFC was used to eliminate cytotoxic and false positive compounds. After in silico analysis (clustering, removal of frequent hitter nuisance chemotypes), inhibitor compounds from the primary screen were selected for follow up and re-tested at 11-doses in the SNCA-luc cells (luciferase and GF-AFC confirmation), and in CMV-luc expressing cell line to flag general transcriptional repressors.
Described herein are the results of the primary screen for SNCA inhibitors; decrease in luciferase signal (inhibition of the SNCA gene expression) is the desired output for this assay.
1. Dansithong, W., Paul, S., Scoles, D. R., Pulst, S. M., and Huynh, D. P. (2015) Generation of SNCA Cell Models Using Zinc Finger Nuclease (ZFN) Technology for Efficient High-Throughput Drug Screening. PLoS ONE 10, e0136930.
SEQUENCE No. (e.g., 1, 2, 3, etc.); […] (e.g., Cells, Incubation, Reagent, etc.); VALUE; DESCRIPTION
1; Cells; 4 uL; Dispense 1500 HEK-293-SNCA-luc cells/well into Greiner 1536-well white / solid bottom tissue culture treated plate. The plate was covered with metal lids with gas-exchange holes.
2; Incubate; 24 hours; Incubate at 37C, 5% CO2, 95% RH.
3; Compounds; 23 nL; Compounds and controls were transferred via a Kalypsys Pin Tool (Wako USA) equipped with a 1536-slotted pin array. The plate was covered with metal lids with gas-exchange holes.
4; Incubate; 24 hours; Incubate at 37C, 5% CO2, 95% RH.
5; Dispense; 1 uL; Dispense Gly-Phe-7-amino-4-trifluoromethylcoumarin (GF-AFC, prepared at 125 uM in PBS) was added. The plate was covered with metal lids with gas-exchange holes.
6; Incubate; 30 min; Incubate at 37C, 5% CO2.
7; Detector; Fluorescence; Measure fluorescence with ViewLux microplate reader (PerkinElmer) equipped with 405/10 excitation and 540/25 emission filters.
8; Dispense; 3 uL; Dispense ONE-Glo ([…]) lucifase detection reagent was added to each well. Plates were covered with metal lids with gas-exchange holes.
9; Incubate; 15 min; Incubate at room temperature.
10; Detector; Luminescence; Measure luminescence with ViewLux microplate reader (PerkinElmer) equipped with clear filters.
NOTES (numbers refer to sequence above)
1; HEK-293-SNCA-luc were cultured and suspended in phenol-red free DMEM (4.5 g/L glucose, 25 mM HEPES, cat #21063 (Thermo)).
3; Compounds were added to the assay plate in an 11-point intra plate dose response, 1:3 titration in DMSO with a final concentration range of […]. Vehicle-only plates, with DMSO being pin-transferred to every well, were inserted at the beginning of screening runs to confirm expected assay performance. Activity was normalized to wells containing medium only (-100% activity, full inhibition) and SNCA-luc cells treated with DMSO vehicle control (0% activity), contained on the same plate as test samples.
10; Signals were analyzed, and dose-response curves were fit using the Hill equation. Compounds in curve classes -1.1, -1.2, -2.1, -2.2 in the SNCA-luc assay were considered active. Compounds were eliminated from further consideration if also active (curve class -1.1, -1.2, -1.3, -1.4, -2.1, -2.2, -2.3, -2.4) in the GF-AFC cytotoxicity assay.
Potency is the fitted concentration of half-maximal effect.

| Structure (SMILES) | activity change, negative = inhibition | Potency |
| --- | --- | --- |
| O=C(CSc1nccn1-c1ccc(F)cc1)Nc1cccc2ccccc12 | -16.9% | – |
| O=C([C@@H]1C[C@H](c2ccc(F)cc2)N([S+](=O)([O-])C2CC2)C1)N1CCN(c2ccccn2)CC1 | 54.6% | – |
| COCCNC(=O)[C@@H]1C[C@H](Oc2cccnc2)CN1C(=O)C1CC=CC1 | 9.07% | – |
| COc1ccc(OC)c(CN2CCC3(CC2)COCCN3C(=O)OCc2ccccc2)c1 | -4.88% | – |
| COc1ccccc1-n1c(=O)c(C(=O)N2CCN(C(=O)Cc3ccc(F)cc3)CC2)nc2cccnc21 | 4.21% | – |
| O=S(=O)(c1ccccc1)N1CCC(CCOc2ccccc2)C1 (centres undefined) | -20.6% | – |
| O=C(NCc1cccc(F)c1)c1cccnc1N1CC2CC(C1)[C@H]1CCCC(=O)N1C2 (some centres undefined) | 14.2% | – |
| Cc1cccc(Cc2c(C)nc3nc(SCc4ccccc4Cl)nn3c2C)c1 | 12.7% | – |
| CC[C@H]1CN(C(=O)Nc2cccc(C(F)(F)F)c2)CC[C@H]1CC(=O)NCCSC | -20% [at 87.6 µM] | – |
| CCc1cccc2c(C(CC(=O)NC(C)CC)c3cccc(OC)c3)c[nH]c12 (centres undefined) | -2.41% | – |
| COc1ccc(-c2ncc3c(n2)OCCN(CC2CC2)C3=O)cc1 | -22.4% [at 87.6 µM] | – |
| Cn1nc(C2CC2)cc1NC(=O)c1ccc(C(F)(F)F)cc1 | 124% [at 87.6 µM] | – |
| COc1ccc(OCC2CCN(CC3(O)CCCNC3)CC2)cc1 (centres undefined) | 84.6% | – |
| COc1ccc(NC(=O)c2c(C)oc3ccn(Cc4ccc(F)cc4)c(=O)c23)c(OC)c1 | 1.86% | – |
| O=C(CCn1ccn2nc3c(c2c1=O)CCCC3)Nc1ccc(Cl)c(C(F)(F)F)c1 | 3.6% | – |
| O=C(c1nc2cccnc2n(Cc2ccccc2)c1=O)N1CCN([S+](=O)([O-])c2ccccc2)CC1 | -16.6% | – |
| Cc1ccccc1CN1Cc2nc(NCc3ccncc3)ccc2OCC1=O | -14% [at 87.6 µM] | – |
| CCOc1cc(C)c(CN2C[C@@H](CN(C)C)C[C@H](CO)C2)cc1C(C)C | -24.3% | – |
| CCOC(=O)C1(Cc2ccc(F)cc2F)CCCN(Cc2cccc(OC)c2O)C1 (centres undefined) | -6.47% | – |
| O=C(c1n[nH]c2c1CCCC2)N1CCC2(CC1)NC(=O)N(c1ccc(F)cc1)N2 | 0.129% | – |
| Cc1cccc(C(=O)N2CCC3(CC2)CC(CC(=O)NCc2ccncc2)CCO3)c1 (centres undefined) | -5.21% | – |
| CCN(CC)CCNC(=O)C1N(C(C)C)C(=O)C12CCCC2 (centres undefined) | 5.62% | – |
| CCOc1ccc(NC(=O)CSc2ncnc3c2sc2ccccc23)cc1 | 15.5% | – |
| Cc1cccc(-n2ccnc2SCC(=O)Nc2cccc3ccccc23)c1C | – | 20 µM (active) |
| NCc1ccccc1-c1cccc(O)c1 | -17.9% [at 87.6 µM] | – |

| Structure (SMILES) | activity change, negative = inhibition | Potency |
| --- | --- | --- |
| COc1ccc(-c2nc3ccncc3[nH]2)cc1 | – | 10 µM (active) |
| CCN1C(=O)C2CC3(CCN(C(=O)c4nccn4C)CC3)CN2C1=O (centres undefined) | -0.179% | – |
| Cn1ncc2c(C(=O)NCc3cccs3)cc(-c3ccc(Cl)nc3)nc21 | -4.22% | – |
| O=C1NCCCCCCN(Cc2ccncc2)[C@@H]2CN(CC3CC3)CC[C@@H]12 | -21.1% | – |
| Fc1ccc(-c2ccnc3nc(C4CCC4)nn23)cc1 | 12.1% | – |
| COC(=O)c1cccc(NC(=O)N2CCc3c(nc4cc(-c5ccccc5)[nH]n4c3=O)C2)c1 | 37.1% | – |
| Cc1ccc(CN2CCC(Oc3cnc4c(ccn4CCN[S+](C)(=O)[O-])c3)CC2)c(F)c1 | -5.54% | – |
| COC[C@H]1CCCN1C(=O)C[C@@H]1C[C@H]2O[C@H](CNC(=O)N[C@@H](C)c3ccccc3)[C@@H](O)[C@H]2O1 | 3.35% | – |
| Cc1ccc(CN2CCOc3cc([S+](=O)([O-])N(C)C)ccc3C2)c(F)c1 | -6.31% [at 87.6 µM] | – |
| O=C1Nc2ccccc2C2(CCN(S(=O)(=O)c3cccc(C(F)(F)F)c3)C2)O1 (centres undefined) | -6.5% | – |
| CCOc1cccc(CN2CCC3(CC2)CN(C)CC3COC)c1 (centres undefined) | 8.9% | – |
| Cc1ccc(CNC(=O)CSc2c3c(nc4cc(Cl)ccc24)CCCC3)cc1 | 13.9% | – |
| O=C1NC2(CCCN([S+](=O)([O-])c3ccccc3)C2)COc2ccccc21 (centres undefined) | -3.78% | – |
| C=CCn1nc(C(=O)N2CCOCC2)c2c1CCC(NCC1(c3ccccc3)CCCCC1)C2 (centres undefined) | 5.82% | – |
| Cc1cc(C)cc(-n2ccnc2SCC(=O)Nc2nc3ccccc3s2)c1 | 8.94% | – |
| CCOc1ccc(NC(=O)CSc2c3c(nc4ccccc24)CCCC3)cc1 | – | 28.2 µM (active) |
| O=S(=O)(c1ccccc1)N1CCC(F)(c2nc(Cc3ccccc3)no2)CC1 | -21.3% | – |
| O=C(O)CCC(=O)N1Cc2ccccc2CC2(CCN(Cc3ccc(O)cc3)C2)C1 (centres undefined) | 37.4% | – |
| CC(C)=CCC1(CO)CCCN(Cc2ccccc2OCCO)C1 (centres undefined) | -6.74% | – |
| CCN(CC)C(=O)CSc1nc2ccsc2c(=O)n1Cc1ccccc1Cl | -0.0876% | – |
| COc1cccc(CNC(=O)N2CCCC3(C2)Nc2cccnc2NC3=NC2CCCC2)c1 (centres undefined) | -21.6% | – |
| COc1cccc(-c2cccc(C(=O)N3CCCC3C(=O)NCc3ccccc3Cl)c2)c1 (centres undefined) | 0.109% | – |
| CCCCn1c(=O)c(C(=O)NCCSC)nc2cccnc21 | 3.61% [at 87.6 µM] | – |
| CN1CCN(C[C@@H]2CN(C(=O)CCc3c[nH]c4ccccc34)C[C@@H]2CO)CC1 | 1.82% | – |
